# Shown are actives, neighbours in structure and some others; about 3.2% of the full set was active somewhere.
# Tau fibril FP = inhibitors of human tau fibril formation. P10636. K18 P301L tau heparin fibrillization, Alexa594 FP, 6 h. Potency, µM (titrated, usually from 57.7 µM), for the others: at the top dose activity, negative = inhibition, hits mostly inhibitors. 280,000 tested, 0.39% active; also: nearly all actives have a fitted effect of over 55% in size
#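 Read-out: fluorescence polarization of Alexa 594-labeled tau (0.24 uM), 555 nm excitation, 632 nm emission. Mixtures held 15 uM unlabeled K18 P301L, compound and 20 uM heparin, pH 7 acetate buffer, incubated 6 hr at 37 C.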
# Tau fibril ThT = tau fibrillization inhibition (ThT binding). P10636. recombinant tau K18 P301L, heparin-induced fibrillization, ThT fluorescence. Potency, µM (titrated, usually from 57.4 µM), inactives show at the top dose activity, negative = inhibition, usual class: inhibitors. 270,000 tested, 2.1% active; also: nearly all actives have a fitted effect of over 55% in size
#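 In this qHTS, human K18 P301L tau is incubated with compound and heparin for 6 hr at 37 C, and Thioflavin T fluorescence then reports fibril load.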
# TR SRC2 fluor cs = Texas Red fluorescence interference in TRb-SRC2 counter-screen; TRb/SRC2 Texas Red total fluorescence interference; Potency, µM (highest dose often 106 µM), for inactives: at the highest dose fluorescence change, negative = quenching; 280,000 tested, 0.29% active; active = well fitted curve in either direction with a large enough effect; inconclusive = small, poorly fitted or top-dose-only effect
#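 Human TRb ligand-binding domain at 0.6 uM with 20 nM Texas Red SRC2 peptide in Tris buffer containing 1 uM T3 and 5% DMSO, incubated with compound 5 h at ambient temperature. Total fluorescence (555/632 nm) calculated as parallel + 2 × perpendicular.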
# Tau fluor counter = counter-screen for tau fibril formation inhibitors. tau K18 P301L Alexa594 fluorescence, heparin fibrillization. Potency, µM (doses to about 57.7 µM), for inactives: at the highest dose activity change, negative = decrease. 280,000 tested, 0.93% active. AID 1463; also: nearly all actives have a fitted effect of over 55% in size
#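 Human tau K18 P301L (15 uM unlabeled, 0.24 uM Alexa 594-labeled) in 100 mM sodium acetate pH 7 with 20 uM heparin, 6 hr at 37 C. ThT 30 uM added, 1 hr ambient; Alexa 594 FP and total fluorescence read at 555/632 nm.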
# RGS12 GoLoco inh = RGS12 GoLoco-Gai1 interaction inhibition; P63096; Gai1:RGS12 GoLoco peptide FP, rhodamine, 10 min; Potency, µM (titrated, usually from 61.6 µM), inactives show at the top dose activity, negative = inhibition, actives largely listed as inhibitors; 230,000 tested, 0.44% active; AID 880; active = well fitted inhibition curve with a large enough effect, not every such curve was filed as active; inactive = no such curve, though single readings can be large or run the other way; also: nearly all actives have a fitted effect of over 30% in size
# TRb-SRC2 inh = TRbeta-SRC2 interaction inhibition; TRbeta-SRC2 peptide binding, fluorescence polarization; receptor liganded with 1 µM T3; Potency, µM (series often up to 106 µM), for the others: at the highest dose activity change, negative = inhibition, usual class: inhibitors; 280,000 tested, 0.065% active;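 also: plate controls were bound peptide for no effect and peptide without receptor for full effect; nearly all actives have a fitted effect of over 50% in size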
# Target sequence (P10828 whole entry, looked up): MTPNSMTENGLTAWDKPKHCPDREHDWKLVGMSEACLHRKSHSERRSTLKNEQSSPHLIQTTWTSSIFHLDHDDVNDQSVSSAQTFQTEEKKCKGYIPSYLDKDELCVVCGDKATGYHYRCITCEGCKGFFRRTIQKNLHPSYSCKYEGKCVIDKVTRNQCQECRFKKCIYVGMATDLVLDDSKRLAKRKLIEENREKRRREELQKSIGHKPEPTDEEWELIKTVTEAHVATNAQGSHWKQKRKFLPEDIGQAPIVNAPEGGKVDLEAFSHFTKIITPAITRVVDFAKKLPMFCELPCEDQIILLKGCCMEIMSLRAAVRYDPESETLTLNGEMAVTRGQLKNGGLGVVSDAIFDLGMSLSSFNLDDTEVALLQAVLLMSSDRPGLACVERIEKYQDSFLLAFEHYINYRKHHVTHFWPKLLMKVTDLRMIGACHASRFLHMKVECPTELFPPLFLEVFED
#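 Read-out is fluorescence polarization (555 nm excitation, 632 nm emission) of a Texas Red SRC2 coactivator peptide; loss of signal reflects blocked binding to human TRb ligand-binding domain in the presence of 1 uM T3.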
# An asterisk follows results filed as active; ? = inconclusive; · = not tested or not shown; [ ] = dose if it differs, or a comment. Unless noted, calls follow the shape of the dose curve; as a rule, active = well fitted curve in the direction sought with a large enough effect; inconclusive = small, poorly fitted or top-dose-only effect, or another doubt; inactive = no such curve, though single readings can be large; an effect the other way counts as inactive or inconclusive. Unless noted, % is scaled to controls: 0 for no effect and ±100 for the full control effect; potency is read from the fitted curve at half-maximal effect.
SMILES,Tau fibril FP,Tau fibril ThT,TR SRC2 fluor cs,Tau fluor counter,RGS12 GoLoco inh,TRb-SRC2 inh
CCCCC=O,·,·,-1%,·,11%,-4%
CCCn1c(NCc2ccccc2C)nc2ccccc21,4%,-3%,0%,-6%,·,-1%
O=C(Nc1ccc2c(c1)OCCO2)c1ccccc1F,-2%,-8%,1%,6%,0%,-9%
C=CCN1C(=O)C(CC(=O)O)SC1=Nc1cccc([N+](=O)[O-])c1 (stereo unspecified),-11%,2%,-1%,0%,-8%,-14%
O=c1c2ccccc2sn1-c1nccs1,?,16µM*,-2%,-21%,16µM*,3%
C[Si](C)(C)O[Si](C)(C)O[Si](C)(C)C,·,·,2%[201 µM],·,·,3%[201 µM]
O=C(N/N=C/c1cccc([N+](=O)[O-])c1O)c1cccs1,15%,5µM*,-4%,-12%,5%,7%
COc1c(CO)cc(CO)cc(CO)c1=O,-16%,?,0%,-20%,-1%,2%
CCOc1ccccc1NC(=O)c1sc2nc(-c3ccc(OC)cc3)ccc2c1N,13%,?,-3%,3.5µM*[quencher],·,6%
CO[C@H]1COC(=O)C/C=C\[C@H](C)[C@@H](OC)COC(=O)[C@@H](C)NC(=O)C/C=C\[C@@H]1C,-1%[11.6 µM],-6%[11.5 µM],-1%[11.2 µM],-6%[11.6 µM],·,7%[11.2 µM]
Cc1ccc(C(=O)Nc2ccc(C(=O)N/N=C/c3c[nH]c4ccccc34)cc2)cc1,11%,13µM*,-10%,14µM*[quencher],7%,5%
O=c1c(-c2cc(O)c(O)c(O)c2)coc2cc(O)c(O)c(O)c12,7.1µM*,3.5µM*,-9%,?,-14%,14%
O=C(O)c1ccc(N=Nc2c(O)[nH]c3cc(Cl)ccc23)cc1,6%,4µM*,-4%,-8%,0%,5%
CCCCc1nc2c(c3c1C[C@H](C)OC3)CN(C(=O)NCCc1c[nH]c3ccccc13)CC2,3%[11.6 µM],16%[11.5 µM],-3%[11.2 µM],7%[11.6 µM],7%[14.2 µM],2%[11.2 µM]
O=C(NN=c1c(=O)c2ccccc2c1=O)c1ccccc1,?,5.6µM*,-2%,-25%,13%,?
CCOC(=O)c1c(NC(=O)c2ccccc2Br)sc2c1CCc1ccccc1-2,?,28µM*,0%,-28%,-15%,-14%
CC1=C(C)C(=O)N(c2ccccn2)C1=O,-1%,-2%,-1%,5%,-13%,-2%
CSc1nc(C)cc(C)c1C#N,1%,-14%,-3%,-1%,10%,-6%
COC(=O)C(=O)/C=C(\O)c1ccc(C)cc1,?,22µM*,-6%,?,·,2%
COc1ccc(N(Cc2ccccc2)C(=O)c2nc(S(C)(=O)=O)ncc2Cl)cc1,-16%,-18%,5%,-9%,·,-4%
N#Cc1ccc(C(=O)Nc2ccc3c(c2)N(C2CCCC2)C(=O)c2ccccc2S3)cc1,?,3%,-2%,?,·,-11%
O=C(c1cccs1)c1no[n+]([O-])c1C(=O)c1cccs1,?,?,-1%,?,-11%,-3%
COc1ccc(N2CCN(c3ncnc4nc[nH]c34)CC2)cc1,11%,18µM*,-1%,-24%,-8%,-3%
CCCCNC(=S)NCc1ccc2[nH]c(C)cc2c1,13%,-11%,0%,?,4%,-4%
COc1ccc(-c2cn[nH]c2-c2ccc(OCc3ccc([N+](=O)[O-])cc3)cc2O)cc1OC,?,?,-2%,7.1µM*[quencher],-10%,9%
O=C(Nc1ccccc1)Nc1sccc1-c1nc2ccccc2s1,?,?,7%,?,37%,6%
